Laboratory results as given in PubChem BioAssay AID1456 (Vanderbilt High Throughput Screening Facility, 2008).
The whole screen tested about 190,000 compounds, of which about 4,100 (2.2%) were called active. The list comes from a sample in which actives are over-represented; it also holds similar structures and randomly drawn compounds. Values without a mark were called inactive.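 How the source made its calls: active means thallium flux slope and its plate-corrected score both differing from the plate sample mean at a set confidence after two filtering rounds, in either direction; inactive means the rest.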

Target: Solute carrier family 12 member 5 (Homo sapiens) (UniProt Q9H2X9)
Sequence (Q9H2X9 whole entry, looked up): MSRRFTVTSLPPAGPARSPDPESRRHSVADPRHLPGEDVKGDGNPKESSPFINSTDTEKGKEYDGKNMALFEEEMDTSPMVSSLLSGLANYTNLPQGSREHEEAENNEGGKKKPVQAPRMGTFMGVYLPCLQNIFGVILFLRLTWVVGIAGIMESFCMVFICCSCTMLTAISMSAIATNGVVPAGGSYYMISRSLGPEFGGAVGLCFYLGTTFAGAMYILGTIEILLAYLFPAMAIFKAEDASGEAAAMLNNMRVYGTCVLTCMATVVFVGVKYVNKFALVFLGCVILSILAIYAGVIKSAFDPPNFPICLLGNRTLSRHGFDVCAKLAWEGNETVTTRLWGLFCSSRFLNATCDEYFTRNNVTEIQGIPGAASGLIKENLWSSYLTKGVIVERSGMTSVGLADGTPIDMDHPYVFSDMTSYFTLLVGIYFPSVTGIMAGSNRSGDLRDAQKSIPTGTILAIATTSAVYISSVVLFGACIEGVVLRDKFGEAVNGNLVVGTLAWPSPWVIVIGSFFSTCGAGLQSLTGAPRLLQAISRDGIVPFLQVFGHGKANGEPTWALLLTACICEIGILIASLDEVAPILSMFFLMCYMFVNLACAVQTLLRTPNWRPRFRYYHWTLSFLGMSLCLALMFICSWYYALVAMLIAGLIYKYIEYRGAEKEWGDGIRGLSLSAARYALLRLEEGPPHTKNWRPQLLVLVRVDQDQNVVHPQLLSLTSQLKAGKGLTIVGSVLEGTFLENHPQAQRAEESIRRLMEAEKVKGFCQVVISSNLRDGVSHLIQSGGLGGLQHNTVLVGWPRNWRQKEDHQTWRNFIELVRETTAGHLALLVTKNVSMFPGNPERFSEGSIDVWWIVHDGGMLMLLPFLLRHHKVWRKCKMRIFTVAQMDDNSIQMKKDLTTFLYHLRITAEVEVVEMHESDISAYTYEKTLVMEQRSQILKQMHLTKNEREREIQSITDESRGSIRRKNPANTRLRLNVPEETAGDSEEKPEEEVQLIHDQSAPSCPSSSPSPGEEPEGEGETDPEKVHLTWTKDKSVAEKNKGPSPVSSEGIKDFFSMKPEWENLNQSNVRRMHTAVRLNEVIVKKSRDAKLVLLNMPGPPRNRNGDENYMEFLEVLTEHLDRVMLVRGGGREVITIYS
Assay: modulation of human KCC2 ion transport – cell-based, HEK293 KCC2, FluoZin-2 fluorescence, MLSMR, primary screen (AID 1456);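 further: slope of fluorescence scaled to starting intensity during 10 to 20 s after thallium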
Settings: KCC2 cells, thallium flux FluoZin-2 fluorescence; at 10 µM

Compound | B-score of Tl+ flux slope (higher = more flux/activation; lower = inhibition)
O=C(O)c1ccccc1-c1ccccc1C(=O)Nc1cccc2ccccc12 | -0.144
CSc1sc(C(=O)NNC(=O)c2ccc(Cl)cc2)c2c1C=CCC2 | 12.5 (active)
COC(=O)c1scc(C)c1NC(=O)CSc1ccc(Cl)cc1 | -1.21
CCc1nnc(NC(=O)c2cccc(S(=O)(=O)N(C)c3ccc(OC)cc3)c2)s1 | -0.265
CCCCCC(=O)Nc1ccc(C(=O)N/N=C/c2ccc([N+](=O)[O-])cc2)cc1 | -0.55
S=C(NCc1ccc2c(c1)OCO2)NCc1ccco1 | -0.178
CCc1c(SCCC(=O)O)nc2ccccc2c1C | 3.44 (active)
CNC(=O)c1csc(Cc2c(Cl)sc3ccc(Cl)cc23)n1 | -0.799
COc1ccc(OC)c(-n2c(-c3ccn[nH]3)n[nH]c2=S)c1 | -0.678
COc1ccc2[nH]c(=S)cc(C)c2c1 | 13.9 (active)
Cc1ccccc1Cn1c2ccccc2c2cnn(CC(=O)NCc3ccco3)c(=O)c21 | -0.21
Cc1ccc(Cn2c(NC(=O)c3ccco3)nc3ccccc32)cc1 | 1.11
CC(=O)/C(=N\Nc1ccc(Cl)cc1Cl)Sc1cccc2cccnc12 | 20.6 (active)
Cc1ccc(Cl)c(OCC(=O)NN2CCN(C)CC2)c1 | 0.242
O=C(COC(=O)c1cc([N+](=O)[O-])ccc1NCc1ccccc1)NC1CCCCC1 | -3.78 (active)
CCN(CC)c1ccc(NC(=O)C2CCC(CNc3c(N4CCCC4)c(=O)c3=O)CC2)c(C)c1 (centres undefined) | 1.27
Cc1ccc(S(=O)(=O)N(CC(=O)N2CCc3ccccc3C2)c2cccc(Cl)c2)cc1 | -1.52
Cc1cc(C(=O)N/N=C/c2ccc(N3CCOCC3)cc2)c(C)o1 | -0.588
COc1ccc(NC(=O)C2=C(C)NC(=O)NC2c2ccccc2[N+](=O)[O-])cc1 (centres undefined) | -1.15
O=C(c1ccc(F)cc1)N1CCC(n2nnc3ccccc32)CC1 | 1.38
COc1ccc2[nH]c(C(=O)Nc3ccccc3Cl)cc2c1 | 0.0923
Cn1cccc1C(C#N)c1ccccc1C#N (centres undefined) | 1.43

Compound | B-score of Tl+ flux slope (higher = more flux/activation; lower = inhibition)
O=C(CCCn1c(=O)[nH]c2cc(Cl)ccc2c1=O)NCCN1CCN(c2ccccc2)CC1 | -1.09
O=C(Oc1cccnc1)c1cc2ccccc2oc1=O | 0.0371
O=C(O)CCN(Cc1ccccc1)S(=O)(=O)c1c(Cl)cccc1Cl | -6.63 (active)
COC(=O)C1=C(C(=O)OC)C(c2cc([N+](=O)[O-])ccc2O)c2sc(=O)[nH]c2S1 (centres undefined) | -0.169
C/C(CC(=O)NC(C)c1ccccc1)=N\NC(N)=S (centres undefined) | -0.13
Cc1cc(Nc2ccc(Cl)cc2)nc(N2CCOCC2)n1 | -1.05
CCOc1cccc(/C=N/N2C(=O)CSC2=S)c1O | 5.34 (active)
COc1ccc(C2/C=C\CN(S(=O)(=O)c3cccs3)CC(=O)N2Cc2ccc(F)cc2)cc1 (centres undefined) | -3.16 (active)
O=C(Nc1ccccc1)C1CC(=O)n2c(nc3ccccc32)N1 (centres undefined) | 0.778
S=c1[nH]nc(-c2ccncc2)n1/N=C/c1ccccc1Cl | 1.47
Cc1cccc(N2CCN(Cc3nc(C4CC4)no3)CC2)n1 | -0.346
Cc1ccc(COc2ccc(C(=O)NN)cc2)cc1 | -0.198
Cc1nc2cc(NC(=O)Nc3cccc(F)c3)ccc2n1C | 0.703
CCOC(=O)C1=NN(c2ccc(Cl)cc2)/C(=C/C2=NCCc3cc(OC)c(OC)cc32)S1 | 1.05
Cc1cc(-c2csc(N)n2)c(C)n1Cc1ccccc1 | 1.01
CN(C)CCn1c(=S)[nH]c2ccc(Cl)cc2c1=O | 4.34 (active)
CC(=O)NCc1ccc(S(=O)(=O)NC2CCN(Cc3ccccc3)CC2)cc1 | -1.54
CCCCn1c(SCC(=O)NCC2CCCO2)nc2ccc(N3CCOCC3)cc2c1=O (centres undefined) | 7.18 (active)
O=C(O)CCC(=O)Nc1nc2ccc([N+](=O)[O-])cc2s1 | -0.905
COc1ccc(CCNC(=O)CSc2nc3[nH]ncc3c(=O)n2-c2cccc(C(F)(F)F)c2)cc1OC | 1.1
O=C(/C=C/c1cccc([N+](=O)[O-])c1)NCCSCc1ccco1 | 0.313
Cc1cc(Nc2ccc(N3CCOCC3)cc2)c2cccc(C)c2n1 | -2.79

Compound | B-score of Tl+ flux slope (higher = more flux/activation; lower = inhibition)
Cc1cc(C)n(-c2nc(SCC(=O)N3CCCC3)c3c4c(sc3n2)CCCC4)n1 | 0.509
CCOC(=O)c1cn(CC)c2cc(F)c(F)cc2c1=O | -0.139
O=C(NCc1ccc(F)cc1)C1CCC(CNc2c(N3CCOCC3)c(=O)c2=O)CC1 (centres undefined) | 1.21
COc1cccc(Nc2nnc(SCC(=O)N3CC(=O)Nc4ccccc43)s2)c1 | -0.459
Clc1ccc2nc(-c3ccccc3)nc(C(Cl)Cl)c2c1 | 0.642
S=C(NCc1cccnc1)Nc1ccc(Cl)cc1Cl | 0.543
COCCCNC(=O)CSc1nc2ccc(N3CCOCC3)cc2c(=O)n1CCc1ccccc1 | 2.34
Cc1ccc(N=Cc2c(O)n(-c3nccs3)c(=O)c3ccccc23)c(C)c1 | -6.91 (active)
O=C(Nc1cc(Cl)cc(Cl)c1)C(NCCCO)c1ccccc1 (centres undefined) | -0.607
Cc1ccc2nc(SCc3nnc(-c4ccccc4[N+](=O)[O-])o3)c(C#N)cc2c1 | 0.799
N#Cc1nc(Cc2ccccc2)oc1NCCc1ccccc1 | -4.49 (active)
O=C(CCn1nnc2ccccc2c1=O)N[C@@H](Cc1c[nH]c2ccccc12)C(=O)O | 0.807
Cc1cccc(-n2cnc(C(=O)NNC(=S)Nc3ccccc3)c2)n1 | -1.44
COc1ccc(/C=N/NS(=O)(=O)c2ccc(NC(C)=O)cc2)cc1 | 0.538
CC(=O)Nc1nc(C)c(-c2csc(Nc3ccc(S(N)(=O)=O)cc3)n2)s1 | 0.404
COc1ccc(CNC(=O)CCC(=O)Nc2nnc(C(C)C)s2)cc1 | 0.0451
COc1ccc(-c2onc(C)c2-c2ccc3c(c2)OCCO3)c(O)c1 | 0.0687
O=C(Nc1ccc(Cl)cc1)Nc1ccc(C(=O)N2CCOCC2)cc1 | 0.868
Cc1ccc(C(=O)NC(=S)NCc2cccnc2)cc1 | 1.21
O=C(CSc1nnc(-c2cccs2)n1-c1ccccc1)N1CCN(C(=O)c2ccco2)CC1 | 0.0437
